Data: the supplement of paper PMC8728848
Many of the other results were omitted from the sample, so the strongest signals are more common in it than they were.

Columns and labels:
Assay in all cases: glycan array binding signal (z-score within array); higher = stronger binding
Details in all cases: glycan notation: IUPAC condensed, linker removed
Gal6S(b1-3)GlcNAc = target: Gal6S(b1-3)GlcNAc
Method in brief: (§1)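 Columns mapping to the same glycan were averaged after glycan names were converted to IUPAC-condensed notation. The data come from 3228 arrays in the Consortium for Functional Glycomics database, limited to those with an available protein sequence. Binding is reported as a within-array Z-score averaged across arrays of one protein sequence and across linkers.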

Gal6S(b1-4)GlcNAc = target: Gal6S(b1-4)GlcNAc
Method in brief: as §1

[1] = target: GalNAc(a1-3)GalNAc(b1-3)Gal(a1-4)Gal(b1-4)GlcNAc
Method in brief: as §1

GalNAc(b1-3)Gal = target: GalNAc(b1-3)Gal
Method in brief: as §1

GalNAc(b1-4)GlcNAc6S = target: GalNAc(b1-4)GlcNAc6S
Method in brief: as §1

[2] = target: Glc(a1-4)Glc(a1-4)Glc(a1-4)Glc
Method in brief: as §1

Glc(a1-6)Glc(a1-6)Glc = target: Glc(a1-6)Glc(a1-6)Glc
Method in brief: as §1

[3] = target: Glc(a1-6)Glc(a1-6)Glc(a1-6)Glc
Method in brief: as §1

[4] = target: GlcNAc(a1-4)Gal(b1-4)GlcNAc(b1-3)Gal(b1-4)[Fuc(a1-3)]GlcNAc(b1-3)Gal(b1-4)[Fuc(a1-3)]GlcNAc
Method in brief: as §1

[5] = target: GlcNAc(a1-6)Gal(b1-4)GlcNAc
Method in brief: as §1

[6] = target: GlcNAc(b1-2)[GlcNAc(b1-6)]Man(a1-6)[GlcNAc(b1-2)Man(a1-3)]Man(b1-4)GlcNAc(b1-4)GlcNAc
Method in brief: as §1

[7] = target: GlcNAc(b1-2)[GlcNAc(b1-6)]Man(a1-6)[GlcNAc(b1-4)][GlcNAc(b1-2)Man(a1-3)]Man(b1-4)GlcNAc(b1-4)GlcNAc
Method in brief: as §1

[8] = target: GlcNAc(b1-3)Gal(b1-4)GlcNAc(b1-3)Gal(b1-4)GlcNAc(b1-3)GalNAc
Method in brief: as §1

GlcNAc(b1-4)GlcNAc = target: GlcNAc(b1-4)GlcNAc
Method in brief: as §1

[9] = target: GlcNAc(b1-4)GlcNAc(b1-4)GlcNAc(b1-4)GlcNAc(b1-4)GlcNAc
Method in brief: as §1

[10] = target: GlcNAc(b1-6)Gal(b1-4)GlcNAc
Method in brief: as §1

[11] = target: GlcNAc6S(b1-3)Gal(b1-4)GlcNAc
Method in brief: as §1

[12] = target: Man(a1-2)Man(a1-2)Man(a1-6)[Man(a1-3)]Man
Method in brief: as §1

[13] = target: Man(a1-2)Man(a1-3)[Man(a1-2)Man(a1-6)]Man(a1-6)[Man(a1-2)Man(a1-2)Man(a1-3)]Man
Method in brief: as §1

[14] = target: Man(a1-3)[Man(a1-6)]Man(a1-6)[Man(a1-2)Man(a1-3)]Man(b1-4)GlcNAc(b1-4)GlcNAc
Method in brief: as §1

[15] = target: Neu5Ac(a2-3)Gal(b1-4)GlcNAc(b1-2)Man
Method in brief: as §1

[16] = target: Neu5Ac(a2-3)Gal(b1-4)GlcNAc(b1-3)Gal(b1-4)GlcNAc(b1-2)Man(a1-3)[Neu5Ac(a2-3)Gal(b1-4)GlcNAc(b1-3)Gal(b1-4)GlcNAc(b1-2)Man(a1-6)]Man(b1-4)GlcNAc(b1-4)GlcNAc
Method in brief: as §1

[17] = target: Neu5Ac(a2-3)Gal(b1-4)GlcNAc(b1-6)[Neu5Ac(a2-3)Gal(b1-3)]GalNAc
Method in brief: as §1

[18] = target: Neu5Ac(a2-3)Gal(b1-4)GlcNAc6S
Method in brief: as §1

Neu5Ac(a2-6)Gal = target: Neu5Ac(a2-6)Gal
Method in brief: as §1

[19] = target: Neu5Ac(a2-6)Gal(b1-4)GlcNAc(b1-2)Man(a1-3)[Neu5Ac(a2-6)Gal(b1-4)GlcNAc(b1-2)Man(a1-6)]Man(b1-4)GlcNAc(b1-4)[Fuc(a1-6)]GlcNAc
Method in brief: as §1

[20] = target: Neu5Ac(a2-6)Gal(b1-4)GlcNAc(b1-3)Gal(b1-4)GlcNAc(b1-6)[Gal(b1-3)]GalNAc
Method in brief: as §1

[21] = target: Neu5Ac(a2-6)Gal(b1-4)GlcNAc(b1-6)[Gal(b1-3)]GalNAc
Method in brief: as §1

[22] = target: Neu5Gc(a2-3)Gal(b1-3)[Fuc(a1-4)]GlcNAc
Method in brief: as §1

B1: VLRB.aGPA.23-GCN4-biotin (Petromyzon marinus) (protein)
chain: ACPSQCSCSGTEVNCAGKSLASVPAGIPTTTRVLYLNSNQITKLEPGVFDRLANLRELHLWGNQLVSLPPGVFDNLANLEKLWLNSNQLTSLPAGLFDRLVNLEHLGLCCMKLTELPSGAFDKLTRLKQLGLDQNQLKSIPDGAFARLPSLTHVWLHTNPWDCQCTDILYLSGWVAQHSSIVGEGWPWRHSPDSAKCSGTNTPVRAVTEASTSPSKCP
glycan array binding signal (z-score) (Gal6S(b1-3)GlcNAc): 0.341 | glycan array binding signal (z-score) (Gal6S(b1-4)GlcNAc): -0.083 | glycan array binding signal (z-score) [1]: -0.076 | glycan array binding signal (z-score) (GalNAc(b1-3)Gal): -0.076 | glycan array binding signal (z-score) (GalNAc(b1-4)GlcNAc6S): -0.082 | glycan array binding signal (z-score) [2]: -0.064 | glycan array binding signal (z-score) (Glc(a1-6)Glc(a1-6)Glc): -0.077 | glycan array binding signal (z-score) [3]: -0.076 | glycan array binding signal (z-score) [4]: -0.069 | glycan array binding signal (z-score) [5]: -0.087 | glycan array binding signal (z-score) [6]: -0.079 | glycan array binding signal (z-score) [7]: -0.085 | glycan array binding signal (z-score) [8]: -0.084 | glycan array binding signal (z-score) (GlcNAc(b1-4)GlcNAc): -0.088 | glycan array binding signal (z-score) [9]: -0.086 | glycan array binding signal (z-score) [10]: -0.084 | glycan array binding signal (z-score) [11]: -0.08 | glycan array binding signal (z-score) [12]: -0.059 | glycan array binding signal (z-score) [13]: -0.081 | glycan array binding signal (z-score) [14]: 0.041 | glycan array binding signal (z-score) [15]: -0.068 | glycan array binding signal (z-score) [16]: -0.005 | glycan array binding signal (z-score) [17]: -0.087 | glycan array binding signal (z-score) [18]: -0.079 | glycan array binding signal (z-score) (Neu5Ac(a2-6)Gal): -0.082 | glycan array binding signal (z-score) [19]: -0.074 | glycan array binding signal (z-score) [20]: -0.072 | glycan array binding signal (z-score) [21]: -0.077 | glycan array binding signal (z-score) [22]: -0.074
